Among the data in PubChem BioAssay (NCATS) are outcome values, retold here.

Inconclusive results are not listed. Calls of active or inactive are those of the source. Calls come from the whole dose curve; as a rule, active = well fitted inhibition curve with a large enough effect; inconclusive = small, poorly fitted or top-dose-only effect; inactive = flat fitted curve, though single readings scatter.

This assay relates to CRL-7250. As to the kind of experiment: qHTS assay to identify novel small-molecules to repurpose for Merkel cell carcinoma treatment (AID 1296009). Note: nearly all actives have a fitted effect of over 60% in size. To be noted: MCC and control cell lines, CellTiter-Glo viability, 72 h; at 44.8 µM (top of the series) unless noted. In outline:
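Cells were incubated with compound for 72 hr at 37 degree celsius before CellTiter-Glo addition. Luminescence was normalized with no-cell wells as full cytotoxicity and DMSO as baseline.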
(qHTS replaces the single test concentration by a dilution series.)
Consider `Cc1cc(CC(=O)O)c(C)n1-c1ccc(Cl)cc1`, for which the call was inactive.

`CC1COc2c(N3CCN(C)CC3)c(F)cc3c(=O)c(C(=O)O)cn1c23` (stereo unspecified): the result was inactive.

For `NCCCCCC(=O)O`, the compound was called inactive.

For `O=C(COCCOCCOCC(=O)Nc1c(I)cc(I)c(C(=O)O)c1I)Nc1c(I)cc(I)c(C(=O)O)c1I`, the compound was called inactive.

Turning to `COCCCOc1ccnc(CS(=O)c2nc3ccccc3[nH]2)c1C` (stereo unspecified), the compound was called inactive.

Take `O=C1CC(c2ccc(Cl)cc2)CC(=O)N1`: the outcome was inactive.

In the case of `O=C(CO)[C@@H](O)[C@H](O)[C@@H](O)CO`, the compound was classed as inactive.

On to `CN1CCN(C(=O)C2CCCCC2)CC1`, for which the result was inactive.

With `CC(CCc1ccccc1)NCC(O)c1ccc(O)c(C(N)=O)c1` (stereo unspecified), the outcome was inactive.

For the compound `FC(F)(F)c1ccccc1-n1ccnc1`, the call was inactive.

On to `CC(C)Cn1cnc2c(N)nc3ccccc3c21`, for which the outcome is “inactive [at 17.4 µM]”.

Consider `Cc1c[nH]c2ccccc12`, for which the outcome was inactive.

For `CCOC(=O)O[C@]1(C(=O)OCCl)CC[C@H]2[C@@H]3CCC4=CC(=O)C=C[C@]4(C)[C@H]3[C@@H](O)C[C@@]21C`, the outcome was inactive.

For `CCOc1cc(CC(=O)N[C@@H](CC(C)C)c2ccccc2N2CCCCC2)ccc1C(=O)O`, the compound was called inactive.

For the compound `CC(C)(Sc1cc(C(C)(C)C)c(O)c(C(C)(C)C)c1)Sc1cc(C(C)(C)C)c(O)c(C(C)(C)C)c1`, the outcome was inactive.

For the compound `CC(C)c1ccc2oc3nc(N)c(C(=O)O)cc3c(=O)c2c1`, the result was inactive.

As for `NCCCNCCSP(=O)(O)O`, the outcome is “inactive [at 9.27 µM]”.

`NC(=O)N[C@@H](CCC(=O)O)C(=O)O`: the outcome was inactive.

`O=C1NCC2(CCN(CCc3ccccc3)CC2)O1`: the compound was classed as inactive.

For `CCCCCCCCCCCCCCCCCC(=O)OCC(O)CO` (stereo unspecified), the call was inactive.

With `CC(C)=CCC/C(C)=C/CO`, the result was inactive.
